# From PubChem BioAssay
# In the library only some 2.8% were active in any assay of this set; here they are far more common.
# HepG2 viability – HepG2 cytotoxicity, counter-screen for TGF-b inhibitors | hit rate 0.76% among 410,000 | HepG2 CAGA-GFP viability, ATP luminescence, 18 h | Potency, µM (titrated, usually from 46.1 µM), inactives show top-dose activity change, negative = cytotoxicity, usual class: cytotoxic; note: potency is the fitted concentration of half-maximal effect
#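 CellTiter-Glo luminescence gave cytotoxicity after 18 hours at 37 degrees C. The cells were HepG2 CAGA-GFP in 1% FBS DMEM, stimulated with 500 pg/mL TGF-beta after compound addition. %Activity was normalised to no-cell wells (complete cell-killing) and DMSO (no toxicity), and curves were fitted and classified.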
# Six1-Eya2 inh – Six1/Eya2 interaction inhibition; Q15475+O00167; AlphaScreen GST-Six1/His-Eya2 binding, biochemical; hits give low values; activity change, % (concentration not given with the values); hit rate 0.56% among 360,000; AID 651725; in the data active = activity change below about -65%; inconclusive = mostly about -30% to -63%; note: % is set by controls: 0 for no effect and ±100 for the full control effect
# Target sequence (O00167 whole entry, looked up): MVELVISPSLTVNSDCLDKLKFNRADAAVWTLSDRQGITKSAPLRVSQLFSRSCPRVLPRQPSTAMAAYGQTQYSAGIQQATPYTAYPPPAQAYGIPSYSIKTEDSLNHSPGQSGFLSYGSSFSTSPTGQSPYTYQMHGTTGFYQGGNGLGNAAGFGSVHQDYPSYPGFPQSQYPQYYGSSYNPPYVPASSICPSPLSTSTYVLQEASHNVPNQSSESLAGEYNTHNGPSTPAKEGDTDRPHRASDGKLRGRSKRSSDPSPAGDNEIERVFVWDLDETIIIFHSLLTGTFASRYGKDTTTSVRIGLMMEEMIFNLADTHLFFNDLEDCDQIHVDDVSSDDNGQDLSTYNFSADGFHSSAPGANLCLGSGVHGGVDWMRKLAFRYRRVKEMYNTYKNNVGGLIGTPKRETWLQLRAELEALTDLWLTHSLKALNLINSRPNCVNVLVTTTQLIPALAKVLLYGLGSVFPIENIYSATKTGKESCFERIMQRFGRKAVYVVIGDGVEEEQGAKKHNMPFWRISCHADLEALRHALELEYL
# Target sequence (Q15475 whole entry, looked up): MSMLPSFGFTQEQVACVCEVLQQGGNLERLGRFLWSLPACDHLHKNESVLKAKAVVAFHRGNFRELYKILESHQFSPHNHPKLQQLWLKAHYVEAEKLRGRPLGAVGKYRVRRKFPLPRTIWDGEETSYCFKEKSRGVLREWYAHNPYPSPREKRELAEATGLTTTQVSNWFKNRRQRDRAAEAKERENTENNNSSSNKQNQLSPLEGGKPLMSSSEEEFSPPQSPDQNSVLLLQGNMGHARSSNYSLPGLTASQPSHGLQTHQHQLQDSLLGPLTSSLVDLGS
#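 GST-Six1 + His-Eya2 (5X stock: 250/500 nM); Tris pH 8.0, 300 mM NaCl, 0.05% BSA, 0.02% Tween 20; GSH donor/Ni acceptor beads; 1 h 37 °C dark; AlphaScreen readout.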
# CtBP-E1A blk – blocks the CtBP interaction with E1A. AID 651724. activity change, % (no concentration beside the values). AlphaScreen GST-E1A/His-CtBP binding, 1536-well; hits give low values. hit rate 0.49% among 340,000; in the data active = activity change below about -65%; inconclusive = mostly about -30% to -63%; note: % is set by controls: 0 for no effect and ±100 for the full control effect
#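 Homogeneous bead-based format: GST-tagged E1A captured on glutathione donor beads, His-tagged CtBP on nickel acceptor beads; compounds precede bead addition by 2 h at 37 °C.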
# ATXN viability – reduces viability in counter-screen for ATXN expression inhibitors | S2 cells (HEK-293 line with an ATXN2-luciferase reporter) viability, CellTiter-Fluor protease fluorescence, 24 h | hit rate 0.49% among 400,000 | AID 651635 | Potency, µM (doses to about 56.7 µM), hits mostly cytotoxic; note: potency is the fitted concentration of half-maximal effect; nearly all actives have a fitted effect of over 40% in size
# ATXN2 expr inh – ATXN2 expression inhibition. hit rate 0.72% among 360,000. AID 1745845. HEK-293 ATXN2-luciferase reporter, luminescence, 24 h. Potency, µM (top dose mostly 57 µM), for inactives: top-dose activity change, negative = inhibition, most hits filed as inhibitors; note: potency is the fitted concentration of half-maximal effect; % is set by controls: 0 for no effect and ±100 for the full control effect; nearly all actives have a fitted effect of over 55% in size
#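 qHTS (up to 57 uM final) was run with 24 h compound exposure of reporter cells at 37 °C. Each well was multiplexed: SteadyGlo luminescence measured ATXN2-luciferase expression after a fluorogenic Gly-Phe-AFC viability readout (25 uM final).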
# TGFb SMAD3 inh – inhibitors of TGF-b signaling. AID 588855. Potency, µM (series often up to 46.1 µM), inactives show at the top dose activity, negative = inhibition, usual class: inhibitors. HepG2 CAGA-GFP TGF-b/SMAD3 reporter, GFP fluorescence, 18 h; TGF-beta stimulated, 500 pg/mL final. hit rate 1.2% among 410,000; note: potency is the fitted concentration of half-maximal effect; % is set by controls: 0 for no effect and ±100 for the full control effect; nearly all actives have a fitted effect of over 65% in size
#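 HEPG2 CAGA-GFP reporter cells (1000/well, DMEM with 1% FBS) received compounds, then recombinant TGF-beta at 500 pg/mL final for 18 hours at 37 degrees C. Per-cell GFP summed per well was normalised to unstimulated and stimulated DMSO controls before curve fitting.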
# * marks the source's active call; other numbers are inactive results; i = inactive; u = inconclusive; x = no result shown; [ ] = remark or other dose. Unless noted, calls come from the whole dose curve; as a rule, active = well fitted curve in the direction sought with a large enough effect; inconclusive = small, poorly fitted or top-dose-only effect, or another doubt; inactive = no such curve, though single readings can be large; an effect the other way counts as inactive or inconclusive.
SMILES,HepG2 viability,Six1-Eya2 inh,CtBP-E1A blk,ATXN viability,ATXN2 expr inh,TGFb SMAD3 inh
CCSc1n[nH]c2nc3c(c(=O)n12)C1(CCCC1)Cc1ccccc1-3,-7.4%,8.8,9.2,x,-0.3%,-5.2%
C=CCSc1n[nH]c(-c2ccc(OCCCC)cc2)n1,-58.5%,-2.0,6.4,28.2µM*,u,u
OC1(c2cccnc2)CCN(Cc2ccc3c(c2)CN(Cc2cc(F)ccc2F)CCO3)CC1,x,x,x,i,x,x
COC(=O)/C(=C\c1ccc([N+](=O)[O-])o1)NC(=O)c1ccccc1,12.6µM*,-2.7,-1.7,u,u,11.2µM*
CC[C@H](CO)Nc1nc(Nc2cccc(Cl)c2)c2ncn(C(C)C)c2n1,-49.8%,-5.7,-7.1,15.8µM*,u,20µM*
CCCCCCCCCC[n+]1ccc(/C=C/c2c[nH]c3ccccc23)c2ccccc21,12.6µM*,x,x,x,x,7.08µM*
O=C(CS(=O)(=O)c1cccc2nsnc12)N1CCN(c2ccccc2F)CC1,-65.6%,x,x,i,-0.2%,15.8µM*
CCOC(=O)c1c(C)[nH]c(CCC(=O)NCc2cc(Br)ccc2OC)c1C,-11.4%,x,x,x,x,0.0%
COc1cccc(N2C(=O)CSC23C(=O)N(CC(=O)NCc2ccc(C)cc2)c2ccccc23)c1 (configuration not stated),-2.6%,x,x,i,-5.7%,-25.2%
O=C(O)c1cc(N2N=C(C(F)(F)F)/C(=C/C=C/c3ccco3)C2=O)ccc1Cl,-2.5%,-78.2*,-11.1,u,-36.2%[11.3 µM],14.8%
COc1cc(/C=C2/C(=O)c3cccc([N+](=O)[O-])c3C2=O)c(Br)cc1O,-32.7%,-5.2,-6.4,x,22.4µM*,u
Cc1ccc(C(c2c(NC(=O)c3ccco3)sc(C)c2C)N2CCOCC2)cc1 (configuration not stated),-8.6%,10.5,-0.1,i,x,-1.6%
CC(C)c1ccc(S(=O)(=O)/N=C2/C=C(Sc3ncn[nH]3)C(=O)c3ccccc32)cc1,10µM*,2.6,-11.9,u,14.1µM*,7.94µM*
CCOc1ccccc1NC(=O)c1c(NC(=O)c2ccccc2C)sc2c1CCC(C)C2 (configuration not stated),-3.0%,x,x,x,x,0.1%
Cc1ccc(C(c2ccccc2)c2c(C)[nH]c3ccccc23)s1 (configuration not stated),-99.3%,x,x,u,u,14.1µM*
COc1cc(/C=N/NC(=O)CCC(=O)NCc2ccccc2)cc(OC)c1OC,-4.4%,-12.2,-66.3*,i,5.9%,1.6%
O=C(O)c1ccc2cc(-c3ccc(O)c(C45CC6CC(CC(C6)C4)C5)c3)ccc2c1,x,x,x,x,1.93µM*,x
S=C(NCc1ccccc1)NC1CCSc2ccccc21 (configuration not stated),-28.4%,-9.1,-1.1,i,-15.7%,12.6µM*
CC(C)c1ccc(NC(=O)c2ccc(F)c(S(=O)(=O)N3CCc4ccccc4C3)c2)cc1,-15.9%,x,x,x,x,-37.8%
COc1cc2nc(-c3ccc(N4CCN(C)CC4)cc3)nc(NCCN3CCOCC3)c2cc1OC,x,x,x,x,0.385µM*,x
C=C1C(=O)[C@]23C[C@H]1CCC2[C@]1(C)CCC[C@@](C)(C(=O)O)C1C[C@@H]3O (some centres not stated),-87.3%,-22.3,-2.9,7.08µM*,3.55µM*,2.51µM*
Cc1cccc(NC(=O)Nc2ccc([N+](=O)[O-])cc2)n1,-0.6%,-2.5,x,i,x,-28.2%
CCOC(=O)N1CCN(/[N+]([O-])=N/OCOC)CC1,1.6%,x,x,x,x,-4.5%
COc1ccc(N2C(=O)[C@@H]3C[C@H]2CN3Cc2cccn2-c2ccccn2)cc1Cl,x,x,x,i,x,x
COc1ccc(-c2nc3ccccn3c2NC2CCCCC2)cc1SC1CCCCC1,-39.2%,-15.5,-13.1,u,u,u
SMILES,HepG2 viability,Six1-Eya2 inh,CtBP-E1A blk,ATXN viability,ATXN2 expr inh,TGFb SMAD3 inh
O=C(NCCCc1nc2ccccc2n1Cc1ccc(Cl)cc1)C1CCCCC1,-29.6%,x,x,u,u,10µM*
CCOC(=O)c1c(-c2ccccc2)oc2ccc(OCC)cc12,-18.5%,51.2,80.4,i,-5.2%,-3.2%
NC(=S)N/N=C\c1c2ccccc2cc2ccccc12,-53.4%,-10.6,-3.1,u,u,-12.4%
Cc1cc(NCCCCCCCNc2cc(C)nc3cc([N+](=O)[O-])ccc23)c2ccc([N+](=O)[O-])cc2n1,-116.8%,-9.2,-8.5,21.2µM*,u,8.91µM*
CC(C)n1c(=O)c2ccccc2n1Cc1cn(Cc2cccs2)nn1,26.4%,9.4,-14.8,i,-5.3%,0.3%
CCN(CC)c1ccc(NC(=O)COCc2cc(-c3ccc4c(c3)OCO4)on2)c(C)c1,-36.9%,x,x,x,x,-8.9%
COc1ccccc1C1CN(Cc2cccc3nccnc23)Cc2ccccc2O1 (configuration not stated),x,x,x,i,x,x
O=C(c1ccc(Cl)cc1)N1CCCCC(Sc2nnc(-c3ccc4c(c3)OCO4)o2)C1=O (configuration not stated),-30.3%,0.0,1.2,i,2.24µM*,5.3%
CSc1ccc(C(=O)C2CCCN(C(=O)c3ccc4c(c3)no[n+]4[O-])C2)cc1 (configuration not stated),-18.3%,-5.5,x,14.1µM*,x,u
O=C(Nc1ccc(S(=O)(=O)N2CCOCC2)cc1)c1cccs1,0.8%,-1.7,0.1,i,1.0%,-4.0%
Cc1ccc(-c2csc(N3CCN(CCCn4c(-c5ccncc5)nc5ccccc54)CC3)n2)cc1,-27.4%,-28.0,-21.4,x,22.4µM*,7.08µM*
CC(C)C(=O)Nc1nnc(SCc2cc(=O)n3ccccc3n2)s1,0.1%,x,x,x,x,-8.6%
Cc1ccc(-c2csc(NC(=O)C[n+]3cc(-c4ccc(C)cc4)n4c3CCC4)n2)cc1,-1.6%,0.7,-10.0,i,-19.8%,u
COC(=O)c1cc2oc3ccccc3c2n1CC(=O)Nc1ccc(Cl)cc1F,-37.4%,x,x,i,5.2%,u
Cc1cnnc2ccccc12,5.7%,x,x,x,x,-15.9%
Cc1cccc(OCCOC(=O)Nc2ccccc2)c1,-18.7%,8.6,0.4,i,12.7%,6.3%
O=C(Nc1cccc(C(=O)OCc2cc(=O)n3nc(C4CC4)sc3n2)c1)c1cccc(F)c1,7.4%,x,x,i,13.7%,8.9%
CSc1cccc(Nc2cc(C(=O)NCCCN(C)c3ccccc3)c3ccccc3n2)c1,-19.9%,x,x,i,0.1%,-23.9%
